{"source": "PubChem BioAssay", "note": "Active and inactive are the calls of the source.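 The calls were made as follows: active = visually confirmed hit in the image check and inhibition above 20%; inconclusive = visually confirmed hit but inhibition not above 20%; inactive = no visual hit in the image check.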", "data": [{"experiment": "inhibitors of E-selectin induction by TNFa, primary screen, imaging, HUVEC, immunofluorescence, MLSMR starter and 10KST1 sets (AID 487);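 as to inhibition: signal is fraction of cell area covered by stained E-selectin grains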;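 as to nuclei count: 100% = median nuclei count of all wells on the same plate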", "conditions": "HUVEC TNFalpha-induced E-selectin immunofluorescence imaging, at 2 µM; inhibition: stronger effect = higher value; nuclei count: measured here: cell number, toxicity", "units": {"nuclei count": "%"}, "values": [{"smiles": "CC1=C(C(N)=O)C(c2ccc(Cl)cc2Cl)n2ncnc2N1", "note": "(stereo not given)", "inhibition": "-129% (inactive)", "nuclei count": 106}, {"smiles": "Cc1cc2c(s1)c1cnn(CC(=O)NCCc3ccccc3)c(=O)c1n2C", "nuclei count": 102, "inhibition": "-76.9% (inactive)"}, {"smiles": "CCc1c(C)nc(N2CCN(Cc3ccccc3)CC2)[nH]c1=O", "nuclei count": 106, "inhibition": "-51.5% (inactive)"}, {"smiles": "O=C1C2CCCN2C(c2ccc(Cl)cc2)N1c1nccs1", "note": "(stereo not given)", "inhibition": "12.8% (inactive)", "nuclei count": 92.8}, {"smiles": "CCCCN(CC)S(=O)(=O)N1CCC(C(=O)NCc2ccc(F)cc2)CC1", "inhibition": "-8% (inactive)", "nuclei count": 113}, {"smiles": "O=c1c2nnn(Cc3ccccc3)c2ncn1-c1ccccc1", "inhibition": "9% (inactive)", "nuclei count": 99}, {"smiles": "CNC(=O)CN(c1cc(C)ccc1OC)S(=O)(=O)c1ccc(C)cc1", "inhibition": "6.9% (inactive)", "nuclei count": 105}, {"smiles": "CCCCC(CC)C(=O)Nc1ccc(Cl)cn1", "note": "(stereo not given)", "inhibition": "-29.4% (inactive)", "nuclei count": 117}, {"smiles": "CCOC(=O)N1CCN(S(=O)(=O)c2ccc(Br)s2)CC1", "inhibition": "-27.3% (inactive)", "nuclei count": 98.6}, {"smiles": "CC(=O)Nc1ccc(S(=O)(=O)n2cnc(C)c2)cc1", "nuclei count": 118, "inhibition": "-26.8% (inactive)"}, {"smiles": "Cc1ccc(S(=O)(=O)NCCCNC(=O)N2CCOCC2)cc1", "inhibition": "-103% (inactive)", "nuclei count": 129}, {"smiles": "CC(=O)N(c1ccc(N(C(C)=O)S(=O)(=O)c2cccs2)cc1)S(=O)(=O)c1cccs1", "nuclei count": 99.4, "inhibition": "-45.8% (inactive)"}, {"smiles": "CCCCNC(=O)c1c(C)cc(=O)oc1C", "inhibition": "-29% (inactive)", "nuclei count": 106}, {"smiles": "COC(=O)c1ccc(CSc2nc3ccccc3c(=O)n2Cc2ccco2)o1", "inhibition": "1.8% (inactive)", "nuclei count": 114}, {"smiles": "N#CCCCN1C(=O)C(O)(CC(=O)c2ccc3c(c2)OCCO3)c2ccccc21", "note": "(stereo not given)", "nuclei count": 112, "inhibition": "-15.5% (inactive)"}]}]}
